From PubChem BioAssay (NCATS)
Results filed as inconclusive are left out. Calls come from the whole dose curve; as a rule, active = well fitted curve in either direction with a large enough effect (not every such curve was filed as active); inconclusive = small, poorly fitted or top-dose-only effect, or another doubt; inactive = flat fitted curve, though single readings scatter.

Assay: Stat Signaling Pathway (AID 446);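 note: ME-180 cervical cancer cells given 40 pM IL-6 alongside compound; SIE-controlled beta-lactamase reporter measured as 460/530 nm FRET emission ratio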
Details: ME-180 SIE beta-lactamase reporter, IL-6 stimulated, 5 h; at 17.2 µM (top of the series) unless noted
How it was run: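 Screening format detects activators and inhibitors alike: ME-180 SIE-bla cells stimulated at 40 pM IL-6 for 5 hrs with compound, then dual-emission beta-lactamase read at 405 nm excitation.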
% is set by controls: 0 for no effect and ±100 for the full control effect.

activity, negative = inhibition, inactive:
Cc1ccc(C2/C(=C(/O)c3ccc(OC(C)C)cc3)C(=O)C(=O)N2CCN2CCOCC2)cc1 (configuration not stated) -12.8%
COC(=O)c1ccccc1N1C(=O)[C@@H]2C(c3ccc(Br)cc3)=NO[C@@H]2C1=O 7.92%
CCCCOc1ccc(C(=O)Nc2ccc(N3CCN(C(C)=O)CC3)cc2)cc1 -7.6%
CCOC(=O)CSc1nc(N(C)C)nc(N(C)C#N)n1 -0.469%
CC(=O)c1c(C)c2c(n1CCN(C)C)CCCC2 9.43%
Oc1ccc(C=Nc2ccc3ncccc3c2)c(O)c1 13.2%
COC(=O)c1[nH]c(C)c(/C(O)=C2\C(=O)C(=O)N(CCN3CCOCC3)C2c2cccnc2)c1C (configuration not stated) 2.79%
CCOC(=O)c1cc2c(=O)n3cccc(C)c3nc2n(Cc2cccnc2)c1=N 12%
Cn1ncc2nnn(-c3ccccc3)c(=O)c21 3.98%
CCCOc1ccc(N2C(=O)CC(N(Cc3ccc(S(N)(=O)=O)cc3)C(=O)CC)C2=O)cc1 (configuration not stated) 11.7%
CSc1nc2sc3c(c2c(=O)[nH]1)CCC(C)C3 (configuration not stated) 8.48%
Clc1ccccc1-c1nn2c(-c3ccccn3)nnc2s1 12.8%
O=C1c2ccccc2S(=O)(=O)N1CC(O)COc1ccc(Cl)cc1 (configuration not stated) -1.8%
Cc1ccc(-n2c(SCC(=O)NCc3ccco3)nc3nc4c(cc3c2=O)COC(C)(C)C4)cc1 -3.2%
Clc1nc(-c2n[nH]nc2Cl)n[nH]1 5.38%
CCOC(=O)c1sc(-n2[nH]c(C)cc2=O)nc1C 1.64%
O=C(NCc1ccccc1)/C(=N\O)c1ccccc1 3.38%
COc1cccc(/C(O)=C2/C(=O)C(=O)N(CCN(C)C)C2c2ccc(Br)cc2)c1 (configuration not stated) 0.896%
CN=C1c2c(-c3ccccc3)c3cc(OC)ccc3n2CCN1C -1.77%
Cc1[nH]nc2cn[nH]c12 4.46%
Cc1[nH]nc2c1C(CCc1ccccc1)C(C#N)=C(N)O2 (configuration not stated) -1.82%
CC(=O)/C=C(\C)NCCNc1c(F)c(F)c(CO)c(F)c1F -2.87%
